Results on 40 compounds are retold here after PubChem BioAssay (NCATS).

Records with an inconclusive call do not appear. Unmarked numbers belong to inactive results. Activity calls are given as the source filed them. The call rests on the fitted dose curve; in most records, active means well fitted activation curve with a large enough effect in the signal ratio, with a control signal flat (not every such curve was filed as active); inconclusive means small, poorly fitted or top-dose-only effect, or effect the other way, or a change in a side signal; inactive means flat fitted curve, though single readings scatter; the % refers to the signal ratio.
Potency means the concentration at half of the fitted maximal effect.

The test can be described thus: qHTS Assay for Identification of Small Molecule Agonists for Hypoxia Response Element Signaling Pathway (AID 914). On activation: % of control where 0% means no effect. As to conditions: ME-180 (cervical carcinoma) HRE-bla reporter, beta-lactamase ratio, CoCl2, 17 h; activation: hits give high values. The source says: NIH Molecular Libraries Screening Centers Network [MLSCN]
NIH Chemical Genomics Center [NCGC]
Hypoxia-inducible factor-1 (HIF-1) is the major hypoxia-regulated transcription factor that controls cellular responses to low oxygen concentration. HIF-1 is composed of two subunits: hypoxia responsive HIF-1 alpha and constitutively expressed HIF-1 beta, which is also known as aryl hydrocarbon receptor nuclear translocator. During hypoxic conditions, HIF-1 alpha heterodimerizes with HIF-1 beta and translocates into the nucleus where the HIF-1 complex binds to the hypoxia-response element (HRE) and activates expression of target genes such as VEGF (vascular endothelial growth factor). HIF-1 alpha protein levels are elevated in many solid tumors, including those of the cervix and brain. Within tumors, cells that are the greatest distance from blood vessels and therefore the most hypoxic express the highest levels of HIF-1 alpha. Therapeutic blockade of the HIF-1 signaling pathway in cancer cells therefore provides an attractive strategy for development of anticancer drugs.
Using a beta-lactamase reporter-gene under control of the hypoxia response element, a cell-based assay [CellSensor(TM) HRE-bla ME-180 developed by Invitrogen Corp.] was used to measure hypoxia-induced signaling. Library compounds were measured for their ability to positively modulate the action of EC50 CoCl2 on reporter gene activity. Compounds were screened in a titration series in 1536-well format. Positive modulators were identified based on the AC50 values derived from the screening data.
NCGC Assay Protocol Summary:
2500 cells/5uL in Opti-MEM medium containing 0.5% dialyzed FBS, 0.1 mM NEAA, 1 mM sodium pyruvate and 10 mM HEPES was dispensed into 1536-well plates and cells were cultured at 37 degrees Celsius overnight. Next day 23 nL of compounds or DMSO were delivered to each well using a pin tool, and 1uL of EC50 level of CoCl2, or EC100 level of CoCl2, or assay medium was added. And then the plates were incubated at 37 degrees Celsius for 17 hours. 1 uL of CCF4-dye mixture was added to each well. After incubated at room temperature for 2.5 hours the plates were measured on an EnVision plate reader at Excitation 405nm, Emission1=460nm and Emission 2=530nm. The %Activity was determined from the ratio of 460nm/530nm.
(In qHTS, concentration-response curves come from the screen itself.)
For the compound `Cc1c(/C(O)=C2\C(=O)C(=O)N(CCCN(C)C)C2c2ccccc2)cnn1-c1ccccc1` (stereo not given), the activation was 3.31%. Same read-out and setting: in the case of `O=C(NC1CCCCC1)Nn1c(-c2ccccc2)nc2ccccc2c1=O` it was 1.48%. Take `CCNC(=O)c1cc2c(=O)n3cccc(C)c3nc2n(CCc2ccccc2)c1=N`: the Potency was 10 µM (active). Consider `COCCCn1c(C)nc2c(c1=O)c1nc3ccccc3nc1n2CCc1ccccc1`, for which the activation is -19.8%. Consider `Cc1sc(-n2c(C)ccc2C)c(C#N)c1C`, for which the activation was 5.91%. Turning to `CC(C)COC(=O)CCNc1n[nH]c(=O)[nH]c1=O`, the activation was -10.2%. As for `CCOC(=O)c1[nH]c2ccc(OC)cc2c1NC(=O)CCN1CCC(C)CC1`, the activation is -29.8%.

As to `C=CCn1c(N)c(C(=O)OC(C)(C)C)c2nc3ccccc3nc21`, the Potency is 10 µM (active). For `CCOC(=O)C1=C(C)NC(SCC(=O)Nc2nc(C)cs2)=C(C#N)C1c1cccs1` (stereo not given), the Potency was 10 µM (active). As for `Cc1ccc(C(=O)/C=C/Nc2cccc(O)c2)cc1`, the Potency is 10 µM (active). For `O=C1c2ccccc2C(=O)N1CC1c2ccccc2CCN1C(=O)N1CCOCC1` (stereo not given), the activation is 4.7%. In the case of `CCCCOc1ccccc1C(=O)NCCCCCC(=O)O`, the activation was 8%. In the case of `CC(C)(C)NCc1cc2ccccc2[nH]c1=O`, the activation is -14.6%.

For `CCOC(=O)c1c(-c2cccs2)csc1NC(=O)c1ccncc1`, the Potency was 6.31 µM (active). Turning to `CCCC(=O)N(Cc1cc2ccccc2[nH]c1=O)c1ccccc1OC`, the activation was -13.3%. In the case of `COc1ccc(OC)c2c(N)c(C#N)c(C(F)(F)C(F)(F)F)nc12`, the Potency is 10 µM (active).

As for `COc1ccccc1C1/C(=C(\O)c2ccc3c(c2)OCCO3)C(=O)C(=O)N1CCCN(C)C` (stereo not given), the activation is -1.93%. For `CCOC(=O)C1(C(=O)OCC)C(c2ccccc2)CC(O)N1C(C)=O` (stereo not given), the activation is 15.4%.

On to `CN(Cc1ccccc1)Cc1c[nH]c2ccccc12`, for which the activation was -19.8%. Consider `CC(C)NC(=O)N1CCOCCOCCN(C(=O)NC(C)C)CCOCCOCC1`, for which the activation was 3.05%.

Take `Cc1nn(CCO)c2c1C(=O)CCC2`: the activation is 12.2%. Regarding `COc1ccc2c(C)nc(Nc3nc(C)cc(C)n3)nc2c1`, the activation was -6.59%. Regarding `CCCN(CCC)C(=O)CC(c1ccc(F)cc1)c1ccco1` (stereo not given), the activation was 13.9%. For `COCCNC(=O)c1c(N)n(/N=C/c2cccs2)c2nc3ccccc3nc12`, the Potency was 10 µM (active). In the case of `CNc1nc(C)c(C#N)cc1C(C)=O`, the activation is 6.97%.

For the compound `COCCNC(=O)c1c(N)n(CCC2=CCCCC2)c2nc3ccccc3nc12`, the Potency was 10 µM (active). `CCCCn1cnc2c(c1=O)c1nc3ccccc3nc1n2Cc1ccc2c(c1)OCO2`: the Potency is 12.6 µM (active). On to `Cc1nnc2c(NC(C)C)nc3ccccc3n12`, for which the Potency was 10 µM (active). On to `Cc1cc(C)c(S(=O)(=O)O)c(C)n1`, for which the activation was 11.7%.

Regarding `CSc1ccccc1NC(=O)c1c(Br)cnn1C`, the activation is 27.6%. Take `O=c1/c(=C\c2cccn2-c2ccccc2)sc2nc3ccccc3n12`: the Potency is 12.6 µM (active). As to `O=C1C2ON(c3ccccc3)C(c3cccnc3)C2C(=O)N1c1ccc(Cl)c(Cl)c1` (stereo not given), the activation is 2.42%.

On to `CCOC(=O)C(c1ccccc1)N1CCN(c2ccc(OC)cc2)CC1` (stereo not given), for which the activation is -13.4%. In the case of `C=CCc1cccc(/C=N/c2ncn[nH]2)c1O`, the activation is 26.2%. On to `CCCc1cc(=O)oc2c(CN3CCN(C)CC3)c(O)c(Cl)cc12`, for which the Potency is 5.01 µM (active). Turning to `COc1ccc(CCn2c(C)ccc2C)cc1OC`, the activation was -9.87%.

As for `CSc1cc(C)nc(N(C)C(C)=O)n1`, the activation was 14.1%. Regarding `Cc1cccc(N2CC(=O)N(c3cccc(C)c3)CC2=O)c1`, the activation was 1.3%. Still for that read-out and setting: in the case of `Cc1cc(CC(=O)O)c(C)cc1CC(=O)O` it was 5.91%. On to `COC(=O)C(NC(C)=O)(Nc1nc2c(s1)CCCC2)C(F)(F)F` (stereo not given), for which the activation is -17%.
